The sample as a whole holds a higher share of hits than the screen did.
TbPYK inhibitor – blocks Trypanosoma brucei pyruvate kinase; Q57TT1; TbPYK enzyme, Kinase-Glo Plus ATP luminescence, 45 min; Potency, µM (titrated, usually from 76.8 µM), inactives show top-dose activity, negative = inhibition, most hits filed as inhibitors; 0.12% of 410,000 active; note: potency is the fitted concentration of half-maximal effect; % is set by controls: 0 for no effect and ±100 for the full control effect; nearly all actives have a fitted effect of over 50% in size
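Readout: single end-point luminescence (Kinase-Glo Plus, 10 min). Reaction conditions were TbPYK/substrate plus 130 uM ADP, 45 min at RT, pH 7.2 TEA buffer. No-enzyme wells served as controls, and data were normalized before concentration-response fitting.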
LmPK inh – blocks Leishmania mexicana pyruvate kinase activity; 0.37% of 290,000 active; Potency, µM (top dose mostly 57.5 µM), for inactives: top-dose activity change, negative = inhibition, hits mostly inhibitors; Q27686; purified LmPK, Kinase-Glo ATP luminescence, 1 h; note: potency is the fitted concentration of half-maximal effect; % is set by controls: 0 for no effect and ±100 for the full control effect
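Kinase-Glo luminescence read after 1 h RT reaction of 0.1 nM LmPK with 0.5 mM PEP and 0.1 mM ADP. Activity scaled between uninhibited and enzyme-free controls.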
FBPA Giardia inh – inhibitors of Giardia lamblia fructose-1,6-bisphosphate aldolase. Potency, µM (series often up to 59.6 µM), without a hit: at the highest dose activity, negative = inhibition, usual class: inhibitors. purified Giardia FBPA. A8B2U2. 0.71% of 290,000 active; note: potency is the fitted concentration of half-maximal effect; % is set by controls: 0 for no effect and ±100 for the full control effect; nearly all actives have a fitted effect of over 55% in size
Target sequence (A8B2U2 whole entry, looked up): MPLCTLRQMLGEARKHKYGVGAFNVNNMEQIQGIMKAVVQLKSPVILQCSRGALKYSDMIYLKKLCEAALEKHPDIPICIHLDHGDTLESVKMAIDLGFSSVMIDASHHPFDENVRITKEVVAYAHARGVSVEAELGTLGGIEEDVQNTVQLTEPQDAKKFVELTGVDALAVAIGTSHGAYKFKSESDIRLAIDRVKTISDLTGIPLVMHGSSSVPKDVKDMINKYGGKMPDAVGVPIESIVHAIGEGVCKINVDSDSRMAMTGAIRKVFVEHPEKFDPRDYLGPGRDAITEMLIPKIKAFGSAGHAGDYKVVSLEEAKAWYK
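40 nM FBPA preincubated 10 min at RT with compound (up to 57.5 uM final), then substrate plus GAPDH/TPI/NAD/arsenate coupling and diaphorase/resazurin added. Fluorescence read after 20 min at RT, 525/598 nm.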
Cycloheximide cs – counter-screen hit for Shiga toxin inhibitors, cycloheximide; cell reporter, cycloheximide protein synthesis inhibition counterscreen; max response, %; 12% of 300,000 active; in the data active = max response mostly above about 13%, no sharp cut-off; inactive = mostly below about 14%; note: read at 38.3 µM for the half of the compounds with a filed dose; 0% is about no effect
RE007 growth inh – less growth of the S. pombe RE007 Vpr strain. 0.21% of 360,000 active. S. pombe RE007 Vpr strain, BacTiter-Glo ATP luminescence, 24 h. Potency, µM (series often up to 92.2 µM), for inactives: top-dose activity change, negative = less growth, actives largely listed as inhibitors. AID 651644; active = well fitted falling curve with a large enough effect; inconclusive = small, poorly fitted or top-dose-only effect; inactive = no such curve, though single readings can be large or run the other way; note: potency is the fitted concentration of half-maximal effect; % is set by controls: 0 for no effect and ±100 for the full control effect; nearly all actives have a fitted effect of over 50% in size
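Fission yeast RE007 carrying one integrated HIV-1 vpr copy, seeded at OD 0.01 in PMG+AL medium with 23 nL pinned compound. Grown 24 h at 30 degrees; viability read by BacTiter-Glo luminescence after 5 min.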
Shiga toxin inh – Shiga toxin inhibition; 9.2% of 290,000 active; inhibition, % at 38.7 µM; Vero cells, Shiga toxin protein synthesis inhibition reporter; in the data active = inhibition mostly above about 28%, no sharp cut-off; inactive = mostly below about 43%; note: 0% is about no effect
Numbers without * were called inactive; ? = inconclusive; . = not tested or not shown; [ ] = remark or other dose. Unless noted, calls come from the whole dose curve; as a rule, active = well fitted curve in the direction sought with a large enough effect; inconclusive = small, poorly fitted or top-dose-only effect, or another doubt; inactive = no such curve, though single readings can be large; an effect the other way counts as inactive or inconclusive.

SMILES	TbPYK inhibitor	LmPK inh	FBPA Giardia inh	Cycloheximide cs	RE007 growth inh	Shiga toxin inh
Cc1cc(C(=O)Nc2nc3ccc(S(C)(=O)=O)cc3s2)c(C)o1	-22%	-27%	6%	16*	-20%	30*
O=C(N/N=C/c1ccc2c(c1)OCCO2)c1ccncc1	-8%	-21%	2%	21	0%	29
O=C(CCC(=O)N1CC2CCCN2c2ccccc21)NCc1cccc(Cl)c1 (stereo unspecified)	3%	.	.	.	.	.
CC(Sc1nc2c([nH]c3ccccc32)c(=O)n1-c1ccccc1)c1ccccc1 (stereo unspecified)	4%	.	.	.	.	.
CCOc1ccccc1C(=O)N1CCN(CCc2ccccn2)CC1	0%	.	.	.	.	.
Cc1ccc(-c2cc(-c3ccccc3Cl)[nH]n2)c(O)c1	0%	-3%	0%	51*	?	128*
COc1ccc(-c2nc3cnc(OC)nc3n(C[C@H]3CCCO3)c2=O)cc1	.	.	-23%	.	.	.
CCN1CCN(CCCNC(=O)Cn2nc(C)n3c(cc4c(OC)cccc43)c2=O)CC1	-5%	.	.	.	.	.
Cc1cccnc1NC(=O)C1COc2ccccc2O1 (stereo unspecified)	2%	1%	1%	6	18%	12
COc1ccc(-n2nc(C(=O)NCC(=O)N3CCOCC3)c3ccccc3c2=O)c(OC)c1	-4%	3%	5%	3	-2%	16
COCCNC(=S)N/N=C(\C)c1cc2ccccc2o1	-18%	3%	3%	9	-11%	25*
O=C(Cn1cc(S(=O)(=O)N2CCCC2)c(S(=O)(=O)N2CCCC2)c1)Nc1cccc(F)c1	-5%	.	.	.	.	.
CCOC(=O)COc1ccc2c(c1)c(C(C)=O)c(C)n2-c1ccc(OC)cc1	1%	0%	-7%	63	2%	145*
Cc1ccc(Nc2ncccc2C(N)=O)cc1	-11%	1%	-6%	94*	1%	119*
CCN1CCN(c2nc(-c3ccccc3)nc3ccccc23)CC1	-4%	-2%	-1%	-3	-9%	-15
COc1ccc(-c2cc(C(=O)NCc3ccc(F)cc3)c3c(-c4ccc(F)cc4)[nH]nc3n2)cc1OC	-6%	.	.	.	.	.
FC(F)(F)c1cnc(Oc2ccc(-c3nnco3)cc2)c(Cl)c1	10%	5%	2%	4	22%	8
CC1CCCN(c2ccc(C(=O)Nc3cccnc3)cc2[N+](=O)[O-])C1 (stereo unspecified)	-4%	6%	-11%	20	-12%	48*
CCCOc1ccc(-c2cnc(N)s2)cc1	1%	-16%	17%	50*	-7%	64*
CC(C)OCCCn1c(SCC(N)=O)nc2c(sc3ccccc32)c1=O	-11%	.	.	.	.	.
C=CCC1(c2ccccc2)Oc2ccccc2-c2nc3cc(Cl)c(Cl)cc3nc21 (stereo unspecified)	.	.	2%[12.9 µM]	.	.	.
O=C1CCCC1C(O)c1ccc2ccccc2c1 (stereo unspecified)	.	.	2%	.	.	.
Oc1ccc(N2Cc3ccccc3C2)cc1	-11%	-14%	-23%	20*	-8%	15
COc1ccc2[nH]cc(CCNc3ncnc4ccc(-c5ccccc5OC)cc34)c2c1	.	.	-9%	.	.	.
O=C(CCSc1ccc(Cl)cc1)NCc1ccccn1	-4%	2%	2%	13*	3%	23
SMILES	TbPYK inhibitor	LmPK inh	FBPA Giardia inh	Cycloheximide cs	RE007 growth inh	Shiga toxin inh
COC(=O)c1ccccc1NC(=O)C1=CC(c2ccc3c(c2)OCO3)=NS(=O)(=O)N1C	6%	.	.	.	.	.
O=C(NC(=S)Nc1ccc(O)cc1)C1CCCC1	1%	.	.	.	-2%	.
CC(C)[C@H](NC(=O)C1CCCC1)c1nc2ccccc2[nH]1	-17%	-5%	-2%	1	204%	-5
CC1=C(C)/C(=N\OS(=O)(=O)c2ccc(C)cc2)C=CC1=O	-10%	1%	4µM*	-9	16µM*	-6
Cc1ccc(S(=O)(=O)NCCC(=O)N2CCC(C)CC2)cc1	-1%	.	.	.	0%	.
Cc1ccc(-c2n[nH]c(Cc3ccccc3)n2)cc1	-10%	2%	.	49*	-29%	74*
COc1ccc2nc(NC(=O)CSc3cn[nH]n3)sc2c1	0%	-6%	14%	43*	4%	66*
Cc1nn(-c2ccc(Cl)cc2)c(=O)c2ccccc12	-3%	1%	1%	48*	-7%	98*
Cc1ccc(NC(=O)Nc2ccc3c(c2)N(C)C(=O)CS3)nc1	-6%	1%	6%	-1	14%	43
O=C(CN(C(=O)c1csnn1)c1ccc2c(c1)OCCO2)NCc1ccc(F)cc1	4%	6%	-11%	1	-7%	40
Cc1cc(NCc2ccccn2)nc2ccccc12	2%	2%	-1%	21*	-2%	7
Cc1ccc(CNC(=O)/C=C/c2ccccc2Cl)cc1	5%	0%	1%	10	-2%	21
CCC(=O)N1CCc2cc(Br)cc(S(=O)(=O)CCC(=O)N3CCN(c4cccc(C(F)(F)F)c4)CC3)c21	-5%	.	.	.	.	.
Cc1nc2ccccc2nc1SCC(=O)c1ccccc1	0%	0%	-1%	16	1%	19
CC(=O)N/C(N)=N/c1nc2cc(C)ccc2o1	-3%	-5%	-9%	37*	3%	63*
Cc1ccc(NC2=NCC(=O)N2Cc2cccs2)cc1C	28%	5%	-16%	29*	5%	24
Cc1nc2nc(NC(=O)c3ccccc3F)[nH]n2c(=O)c1Cl	-1%	.	.	.	.	.
Cn1c(C(=O)NCCc2ccccc2)cc2cc(S(=O)(=O)N3CCCCC3)ccc21	0%	.	.	.	.	.
CC(=O)c1cccc(NC(=O)C(=O)Nc2cccc3ccccc23)c1	6%	9%	5%	22*	-21%	32*
CC1CCc2onc(C(=O)NCc3ccco3)c2C1 (stereo unspecified)	-2%	-4%	-2%	38*	?	85*
Cc1cccc(C(=O)Nc2nnc(Cc3ccccc3)s2)c1	-3%	0%	3%	9.3*	-12%	8
CC(C)Sc1cc(Cl)nc(NC(=O)Nc2ccccc2)n1	2%	-5%	5%	29*	18%	50
Cc1ccc(NC(=O)CN2C(=O)CCc3cc(S(=O)(=O)N4CCOCC4)ccc32)cc1N(C)C	-12%	.	.	.	.	.
Cc1ccc(NC(=S)N/N=C/c2c(C)[nH]c3ccccc23)cc1	-1%	-4%	-3%	23*	0%	80*
CCOc1ccc(S(=O)(=O)n2nc(C)c(S(=O)(=O)N3CCCCCC3)c2C)cc1	-10%	.	.	.	.	.
COC(=O)c1cc(-c2c(C)oc3cc(OC)ccc3c2=O)c(C)o1	2%	6%	6%	2	18%	-14
